The list is not random: actives were taken first. Their share in the collection is about 9.9%.
JMJD2E inh: blocks human JMJD2E demethylase activity. AID 2147. actives 1.6% (n = 230,000). Potency, µM (titrated, usually from 57.1 µM), for inactives: at the top dose activity change, negative = inhibition, actives largely listed as inhibitors. B2RXH2. JMJD2E catalytic domain, FDH-coupled NADH fluorescence (FDH is formaldehyde dehydrogenase);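 also: 0% = wells with enzyme and -100% = buffer wells without enzyme; nearly all actives have a fitted effect of over 50% in size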
Tau fluor cs: counter-screen for tau fibril formation inhibitors. tau K18 P301L Alexa594 fluorescence, heparin fibrillization. Potency, µM (doses to about 57.7 µM), without a hit: at the highest dose activity change, negative = decrease. AID 1463. actives 0.93% (n = 280,000); also: nearly all actives have a fitted effect of over 55% in size
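Human tau K18 P301L (15 uM unlabeled, 0.24 uM Alexa 594-labeled) in 100 mM sodium acetate pH 7 with 20 uM heparin, 6 hr at 37 C. ThT 30 uM added, 1 hr ambient; Alexa 594 FP and total fluorescence read at 555/632 nm.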
ALDH1A1 inh: blocks purified human ALDH1A1 activity; P00352; Purified ALDH1A1, NADH fluorescence, propionaldehyde substrate; Potency, µM (titrated, usually from 75.3 µM), without a hit: at the highest dose activity, negative = inhibition, hits mostly inhibitors; actives 7.3% (n = 220,000); AID 1030; active = well fitted inhibition curve with a large enough effect, not every such curve was filed as active; inconclusive = small, poorly fitted or top-dose-only effect, or another doubt; inactive = no such curve, though single readings can be large or run the other way;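 also: plate controls were no enzyme wells and a reference inhibitor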
Target sequence (P00352 whole entry, looked up): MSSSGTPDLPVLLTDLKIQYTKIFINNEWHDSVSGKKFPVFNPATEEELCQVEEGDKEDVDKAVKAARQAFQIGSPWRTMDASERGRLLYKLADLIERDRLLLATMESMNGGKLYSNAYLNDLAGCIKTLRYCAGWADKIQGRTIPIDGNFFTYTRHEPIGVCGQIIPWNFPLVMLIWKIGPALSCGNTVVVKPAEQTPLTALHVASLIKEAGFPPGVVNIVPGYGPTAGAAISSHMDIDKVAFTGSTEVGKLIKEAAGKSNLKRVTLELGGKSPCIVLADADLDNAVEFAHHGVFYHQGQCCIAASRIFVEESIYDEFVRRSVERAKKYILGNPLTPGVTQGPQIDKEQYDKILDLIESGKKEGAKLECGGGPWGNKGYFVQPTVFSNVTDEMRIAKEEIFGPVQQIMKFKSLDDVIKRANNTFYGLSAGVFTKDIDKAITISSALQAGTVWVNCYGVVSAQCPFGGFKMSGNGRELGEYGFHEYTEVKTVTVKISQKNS
Tau fibril FP: blocks human tau fibril formation measured by polarization. actives 0.39% (n = 280,000). K18 P301L tau heparin fibrillization, Alexa594 FP, 6 h. Potency, µM (doses to about 57.7 µM), without a hit: at the highest dose activity, negative = inhibition, hits mostly inhibitors. P10636. AID 1468; also: nearly all actives have a fitted effect of over 55% in size
Target sequence (P10636 561-689 P618L limits assumed): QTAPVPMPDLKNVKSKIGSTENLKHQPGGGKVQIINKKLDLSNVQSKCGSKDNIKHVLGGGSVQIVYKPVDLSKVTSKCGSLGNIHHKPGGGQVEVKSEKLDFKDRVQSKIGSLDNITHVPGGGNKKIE
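Recombinant K18 P301L […], labeled with Alexa 594 at 0.24 uM over 15 uM unlabeled; heparin inducer 20 uM final; 37 C, 6 hr; FP endpoint.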
Tau fibril ThT: tau fibrillization inhibition (ThT binding). P10636. actives 2.1% (n = 270,000). Potency, µM (top dose mostly 57.4 µM), without a hit: at the top dose activity, negative = inhibition, actives largely listed as inhibitors. recombinant tau K18 P301L (four-repeat tau fragment), heparin-induced fibrillization, ThT fluorescence; also: nearly all actives have a fitted effect of over 55% in size
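Heparin-induced fibrillization of the P301L-mutant K18 repeat-domain fragment of human tau was followed by ThT binding in quantitative high-throughput format.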
HPGD block: blocks human HPGD enzyme activity; Potency, µM, for the others: top-dose activity change, negative = inhibition, actives largely listed as inhibitors; actives 4.3% (n = 150,000); purified HPGD, NADH fluorescence kinetic, PGE2 substrate; AID 894; active = well fitted inhibition curve with a large enough effect, not every such curve was filed as active; inconclusive = small, poorly fitted or top-dose-only effect, or another doubt; inactive = no such curve, though single readings can be large or run the other way
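20 nM HPGD preincubated 15 min at room temperature with compound in 50 mM Tris-HCl pH 8, 0.01% Tween 20. Started with 1 mM NAD+ and 30 uM prostaglandin E2; NADH fluorescence (360/450 nm) read 5 times over 30-s intervals, last minus first.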
* = called active by the depositor; ? = inconclusive; / = no result given; [ ] = remark or other dose. Unless noted, calls follow the shape of the dose curve; as a rule, active = well fitted curve in the direction sought with a large enough effect; inconclusive = small, poorly fitted or top-dose-only effect, or another doubt; inactive = no such curve, though single readings can be large; an effect the other way counts as inactive or inconclusive. Unless noted, % is scaled to controls: 0 for no effect and ±100 for the full control effect; potency is read from the fitted curve at half-maximal effect.

SMILES	JMJD2E inh	Tau fluor cs	ALDH1A1 inh	Tau fibril FP	Tau fibril ThT	HPGD block
CN(C)S(=O)(=O)c1ccc(-c2csc(N/N=C/c3ccco3)n2)cc1	8%	?	/	10%	?	/
CN1CCN(C(=S)C(=O)Nc2ccc(Br)cc2)CC1	?	-20%	7.9µM*	?	?	/
CC(=O)N1CCN(c2nc(-c3ccco3)c3c(c2C#N)CC(C)(C)SC3)CC1	?	-8%	?	-8%	?	?
Cc1cccc(-c2nc(SCC(=O)NCc3ccco3)c3c(=O)n(C)c(=O)n(C)c3n2)c1	/	-2%	/	-9%	-5%	/
O=C(NCCN1CCN(Cc2ccccc2)CC1)C1c2ccccc2C(=O)N2CCc3ccccc3C12 (centres undefined)	-3%	4%	9%	10%	-3%	0%
CC1Cc2ccccc2N1C(=O)CSc1nnc(CNc2ccccc2)o1 (centres undefined)	2%	-16%	25µM*	-5%	-13%	-4%
CCC1CCCCN1CC(=O)Nc1cc(C)nn1-c1nc(C)cc(C)n1 (centres undefined)	-1%	5%	14µM*	0%	-3%	-13%
CCOC(=O)c1sc(=S)n(C)c1NC(=O)c1ccccc1	-1%	-5%	3.5µM*	-6%	-9%	8.9µM*
CCOc1cccc(C(=O)Nc2c(C(=O)c3ccc(OC)cc3)oc3ccccc23)c1	/	?	/	?	-6%	/
CCOc1ccc(N/C=C/C(=O)c2ccc(C)cc2)c([N+](=O)[O-])c1	-1%	-21%	-6%	-3%	1.1µM*	-17%
O=C(C1CC(c2ccc(F)cc2)=NO1)N1CCc2ccccc2C1 (centres undefined)	0%	-16%	-10%	2%	-18%	20µM*
Oc1ccc2ccccc2c1C=Nc1ccccc1-c1nc2ccccc2[nH]1	?	?	?	-4%	28µM*	?
Cc1ccc(C)c(Cn2c(=O)cc(C)c3c(C)nn(-c4cccc(F)c4)c32)c1	/	-16%	/	-17%	-14%	/
Cc1cc(C)nc(NS(=O)(=O)c2ccc(NC(=O)CSc3nc4ccccc4[nH]3)cc2)n1	4%	-10%	20µM*	-3%	-2%	-5%
N#C/C(=C(/O)COc1ccccc1)c1nnc2n1CCCCC2	?	2%	7.9µM*	1%	-4%	/
CCOC(=O)c1c(C)c(C(=O)N2CCN(C(=O)c3ccco3)CC2)c(C)n1C	7%	7%	13µM*	10%	-3%	-6%
Clc1ccc(CSc2ncnc3c2ncn3[C@@H]2CCCCO2)cc1	/	/	3%[13.5 µM]	/	/	-14%
CCOC(=O)N1CCN(C2CC(=O)N(c3ccccc3)C2=O)CC1 (centres undefined)	3%	6%	-2%	7%	1%	-8%
CCOC(=O)N/N=C/c1c(F)c(F)c(F)c(F)c1F	0%	5%	-13%	3%	4%	-2%
C[C@H](CN(C)C)C(=O)c1ccccc1C(=O)O	/	/	-2%[13.5 µM]	/	/	-10%
Cc1ccc(N=Nc2c(C)[nH]n(C(N)=S)c2=O)cc1	1%	4%	?	1%	4%	/
O=C(NC(=S)Nc1cc([N+](=O)[O-])ccc1O)c1cccnc1	-1%	0%	10µM*	4%	?	/
CSc1nc(=NC(C)=O)ss1	-6%	-22%	1.8µM*	?	25µM*	?
COc1cc(/C=C2\N=C3CCCCCN3C2=O)ccc1O	-9%	-5%	?	10%	-16%	-28%
COc1ccc(C(=O)Nc2sc(C)c(-c3ccccc3)c2C#N)cc1OC	?	?	?	3%	?	?
SMILES	JMJD2E inh	Tau fluor cs	ALDH1A1 inh	Tau fibril FP	Tau fibril ThT	HPGD block
Cc1cccc(NC(=O)c2cc3c(=O)n4cccc(C)c4nc3s2)c1C	/	3%	/	0%	2%	/
O=C(Cn1nnc2ccccc21)c1ccc(Cl)cc1	6%	-9%	/	-2%	-4%	/
O=C(NCc1ccc2c(c1)OCO2)c1cccc(C(=O)NCc2ccc3c(c2)OCO3)c1	-1%	-29%	-8%	0%	-14%	-15%
Cc1ccc(F)c(NC=C2C(=O)OC(C)(C)OC2=O)c1	-12%	-4%	10µM*	-2%	-7%	-27%
Oc1ccccc1OCc1nc2ccccc2s1	2%	-17%	-12%	-1%	?	13µM*
O=C(NCCc1ccc(Cl)cc1)c1ccc2c(c1)nc1n2CCOC1	/	-7%	/	-2%	?	/
O=C(Cc1ccc(F)cc1)NC1CC(=O)N(c2ccccc2)C1 (centres undefined)	/	0%	/	-5%	1%	/
NS(=O)(=O)c1ccc(CNC(=O)/C=C/c2ccco2)cc1	-21%	-11%	/	?	?	/
C=CCSC1=N/C(=C\c2ccc(C(=O)O)cc2)C(=O)S1	?	-13%	3.5µM*	?	?	/
O=C(CSc1ccc2c(c1)OCCO2)Nc1ccc2c(c1)OCO2	-8%	-19%	?	1%	-21%	-13%
Cc1ccc(O)c(C(=O)c2cc(C#N)c(=O)n(-c3nccs3)c2)c1	?	?	8.9µM*	-6%	?	/
CC(=O)Nc1ccc2nc(NC(=O)COc3ccccc3Cl)sc2c1	?	-20%	-2%	-16%	?	/
O=C(CCCn1c(=O)[nH]c2ccccc2c1=O)NC1CCCCCC1	1%	-4%	?	4%	-4%	?
c1ccc2c[n+](Cc3ccnc4ccccc34)ccc2c1	/	/	-1%[13.5 µM]	/	/	-5%
Cc1ccc(C2CN=NC23CCc2ccccc2C3=O)cc1 (centres undefined)	-8%	-23%	?	-4%	?	32µM*
Cc1cc(C)c2cc(CN(Cc3ccc4c(c3)OCO4)Cc3nnnn3Cc3ccco3)c(=O)[nH]c2c1	?	-6%	4.5µM*	3%	-10%	-28%
COc1ccccc1Cn1c(=S)[nH]c2cc(C(=O)NCCN3CCOCC3)ccc2c1=O	5%	-6%	20µM*	1%	-15%	/
Cc1ccc(S(=O)(=O)Nc2cccnc2Oc2ccc(Cl)cc2)cc1	1%	-22%	0.02µM*	-3%	-7%	/
CC(C)CC(=O)/C(=C\c1ccc(Cl)cc1Cl)n1cncn1	-10%	7%	22µM*	1%	?	?

Screens as filed in PubChem BioAssay.
